Assay outcomes deposited in PubChem by National Center for Advancing Translational Sciences (NCATS).
Rows were chosen to be rich in hits. Some 7.3% of all compounds tested hit in one or more screens of this group.
SMN2 splice up: increases expression of the SMN2 splice variant; HEK293 SMN2-luciferase splicing reporter, luminescence, 30-36 h; Potency, µM (doses to about 46.1 µM), usual class: activators; 210,000 tested, 2.8% active; AID 1458; also: nearly all actives have a fitted effect of over 55% in size
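qHTS luciferase splicing reporter: luminescence rises when SMN2 exon 7 is included in transfected HEK293 cells. Compound exposure lasted 30-36 h at 37C, with 4.5 mM final sodium butyrate as control, followed by a ONE-Glo read.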
NPC1 prom act: NPC1 promoter activation; Huh7 NPC1 promoter luciferase reporter, 24 h; Potency, µM (doses to about 9.22 µM), hits mostly activators; 320,000 tested, 2.4% active; AID 485313; also: nearly all actives have a fitted effect of over 60% in size
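Stably transfected Huh7 (NPC1 promoter→luciferase), 1500 cells/well in Opti-MEM + 10% FBS, 2 h settle, then compound 24 h at 37 °C. Luminescence after 10 min with Amplite reagent.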
Luc counter: blocks Kinase-Glo luciferase, a counter-screen artifact; Kinase-Glo luciferase, ATP luminescence, 8 min; Potency, µM (top dose mostly 38.3 µM), hits mostly inhibitors; 200,000 tested, 0.28% active; also: nearly all actives have a fitted effect of over 60% in size
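Recombinant Kinase-Glo luciferase, 10 uM ATP (linear range), luciferin; imidazole pH 7.2 / KCl / MgCl2 / Tween / BSA buffer; 8 min RT; luminescence.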
FLuc counter: inhibits or activates purified firefly luciferase, miR-21 counter-screen. P08659. purified FLuc, Km substrates, luminescence inhibition. Potency, µM (titrated, usually from 57.5 µM), usual class: inhibitors. 360,000 tested, 6.9% active. AID 588342; also: nearly all actives have a fitted effect of over 55% in size
Target sequence (P08659 whole entry, looked up): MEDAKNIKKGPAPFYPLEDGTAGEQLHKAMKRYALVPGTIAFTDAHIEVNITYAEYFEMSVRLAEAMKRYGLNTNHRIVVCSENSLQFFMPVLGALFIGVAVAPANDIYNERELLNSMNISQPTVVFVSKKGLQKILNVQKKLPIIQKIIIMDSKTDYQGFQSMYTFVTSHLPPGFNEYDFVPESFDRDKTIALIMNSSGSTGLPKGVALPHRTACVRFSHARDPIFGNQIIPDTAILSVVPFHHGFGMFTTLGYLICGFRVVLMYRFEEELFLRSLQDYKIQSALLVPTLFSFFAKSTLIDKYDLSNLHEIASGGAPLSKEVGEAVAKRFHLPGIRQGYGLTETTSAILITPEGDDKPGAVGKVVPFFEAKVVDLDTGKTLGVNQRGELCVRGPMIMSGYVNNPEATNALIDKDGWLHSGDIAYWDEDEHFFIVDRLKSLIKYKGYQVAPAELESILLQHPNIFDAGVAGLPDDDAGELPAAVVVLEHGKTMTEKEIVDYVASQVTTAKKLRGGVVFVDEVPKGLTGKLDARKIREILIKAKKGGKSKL
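Purified P. pyralis luciferase (10nM final) with 10uM D-luciferin and 10uM ATP (Km levels) in 50mM Tris acetate pH 7.5, 10mM Mg acetate, 0.01% Tween-20, 0.05% BSA; qHTS 6-point titration, ~60 µM downward; luminescence read.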
ELG1 genotoxic: inducers of genotoxicity in HEK293T ELG1-luciferase cells; HEK293T ELG1-luciferase reporter, luminescence, 16 h; Potency, µM (doses to about 46 µM), hits mostly activators; 330,000 tested, 1.3% active; AID 504466; also: nearly all actives have a fitted effect of over 60% in size
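Genotoxicity was scored as increased ELG1-luciferase reporter signal, measured by ONE-Glo luminescence (30 min, room temperature). Compound or vehicle exposure of the HEK293T reporter cells lasted 16 hr at 37°C.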
Rab9 prom act: activates the Rab9 promoter. Huh7 Rab9 promoter-luciferase reporter, luminescence, 24 h. Potency, µM (top dose mostly 9.22 µM), most hits filed as activators. 320,000 tested, 2.8% active. AID 485297; also: nearly all actives have a fitted effect of over 60% in size
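Cells were plated at 1500 per well in reduced-serum medium with 10% FBS and left 2 h. Compound in DMSO was then added for 24 h at 37 °C. Reporter signal was read by luminescence after 10 min with luciferase detection reagent.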
A number is an active result; - = inactive; ? = inconclusive; . = no result shown; [ ] = dose if it differs, or a comment. Calls follow the shape of the dose curve; as a rule, active = well fitted curve in the direction sought with a large enough effect; inconclusive = small, poorly fitted or top-dose-only effect, or another doubt; inactive = no such curve, though single readings can be large; an effect the other way counts as inactive or inconclusive.

SMILES | SMN2 splice up | NPC1 prom act | Luc counter | FLuc counter | ELG1 genotoxic | Rab9 prom act
CCOC(=O)Nc1nnc(-c2cccc(OC)c2)s1 | ? | - | - | ? | ? | -
Cc1ccccc1NC(=O)c1ccc2ccccc2c1 | . | ? | . | 15µM | ? | ?
Nc1c(C(=O)Nc2ccc(Br)cc2)sc2nc(-c3ccco3)ccc12 | - | - | - | ? | - | -
COc1ccc(-c2cc(C(=O)Nc3ccc4c(c3)OCO4)no2)cc1 | - | - | . | - | - | -
S=C(NCCc1ccccc1)Nc1ccc(Cl)cc1 | 10µM | - | - | 17µM | - | -
C=CCNC(=O)/C(C#N)=C/c1ccc2c(c1)OCCO2 | - | - | - | 12µM | - | -
CC1CCN(S(=O)(=O)c2ccc3c(ccc(=O)n3CC(=O)NCc3ccccc3Cl)c2)CC1 | . | . | . | - | . | .
CSc1ncccc1C(=O)OCC(=O)c1cc2ccccc2o1 | - | - | - | 21µM | - | -
CCn1cc2nc(SCc3cccc(C(F)(F)F)c3)n(Cc3ccc(Cl)cc3)c(=O)c2n1 | . | . | . | - | . | .
Cn1ccsc1=NC(=O)c1ccc(Cl)cc1 | 14µM | ? | - | 17µM | ? | ?
CCOc1ccc(/C=N/NC(=O)c2ccc(Cn3cc([N+](=O)[O-])cn3)o2)cc1 | - | . | - | 4.8µM | . | .
O=C(Nc1nc(-c2ccc(Cl)cc2)cs1)C1CCCO1 (stereo unspecified) | - | - | - | 15µM | ? | ?
Cc1cc(C)c(NC(=O)CSc2nc(C)cc(C)c2C#N)c(C)c1 | - | . | . | - | . | .
CC(C)/C=C1\CC/C(=C\c2ccc(N(C)C)cc2)C1=O | ? | 3.5µM | - | 0.95µM | 9.2µM | ?
O=C(C#Cc1ccccc1)Nc1ccccc1F | . | ? | . | 1.9µM | - | ?
N[C@H](Cc1ccc(O)c(O)c1)C(=O)O | - | . | - | . | . | .
O=C(CSc1ccc(Cl)cc1)Nc1cccc(-c2nc3ccccc3[nH]2)c1 | 2.8µM | - | - | - | - | ?
COc1ccc(S(=O)(=O)N(CC(=O)Nc2cccc(C(F)(F)F)c2)c2ccc(C)cc2)cc1 | - | . | . | - | . | .
COCCNC(=O)CCn1c(=O)c2cc(OC)c(OC)cc2n(CC(=O)Nc2ccccc2OC)c1=O | - | . | . | - | . | .
CC(=O)c1ccc(NC(=O)c2ccc(CNc3c(N4CCCC4)c(=O)c3=O)cc2)cc1 | . | - | . | ? | - | -
O=C1N=C(N2CCOCC2)S/C1=C1\C(=O)N(Cc2ccccc2)c2ccccc21 | - | 2.82µM | - | 0.675µM | ? | 1.58µM
Cc1cc(NC(=O)c2sc3ccccc3c2O)no1 | . | 1.58µM | . | 9.53µM | 10.3µM | 3.16µM
C=CCNC(=O)c1ccc2c3n(nc2c1)-c1ccccc1CO3 | . | 0.45µM | . | 0.67µM | ? | ?
CC(/C=N/NC(=O)c1cnccn1)=C\c1ccco1 | . | ? | . | 12µM | ? | ?
CC(=O)Nc1ccc(C2=NNC(=NCC3CCCO3)SC2)cc1 (stereo unspecified) | . | - | . | - | - | -
SMILES | SMN2 splice up | NPC1 prom act | Luc counter | FLuc counter | ELG1 genotoxic | Rab9 prom act
CCOc1ccc(C(=O)Cc2ccc3oc(C(=O)O)cc3c2)c(O)c1 | - | - | - | ? | - | -
COc1ccc(C(=O)Nc2ccc3ccccc3c2)cc1 | . | 0.089µM | . | 0.19µM | 0.46µM | ?
NC1=C(O)C(=O)[C@H](c2c[nH]c3ccc(OCc4ccccc4)cc23)O1 | -[9.22 µM] | . | -[7.66 µM] | . | . | .
O=C1c2ccccc2-c2nnc(-c3ccc(O)cc3)cc21 | 6.31µM | 0.631µM | 11.2µM | 0.536µM | ? | 0.501µM
Oc1oc(-c2ccco2)nc1C=Nc1ccccc1 | . | - | - | -[2.3 µM] | - | -
CCOC(=O)C1C(=O)CC(C)(O)C(C(=O)OCC)C1c1ccc(C)s1 (stereo unspecified) | - | 4.5µM | - | -[2.3 µM] | - | ?
COc1ccc(Cn2c(C(=O)O)c(CNCC(C)c3ccccc3)c3ccc(OC)cc32)cc1 (stereo unspecified) | . | . | . | - | . | .
O=c1sc2ccccc2n1COc1ccccc1 | - | - | - | - | - | -
Cn1c(=NC(=O)COc2ccccc2)sc2cc(F)cc(F)c21 | . | - | . | - | - | -
O=C(NNC(=O)C12CC3CC(CC(C3)C1)C2)c1ccccc1O | . | - | . | 15µM | - | -
Cc1ccc(-n2ncc(C(=O)NCc3ccc4c(c3)OCO4)c2C2CCN(C(=O)OC(C)(C)C)CC2)c(C)c1 | . | . | . | - | . | .
CC(C)(C)NC(=O)c1cccc(NC(=O)CSc2ccccc2)c1 | - | - | - | 15µM | - | -
